Targets with a hit are over-represented here; the source holds about 7,900 in all. About 0.6% of all pairs of compound and target were hits. A number with no mark means an inactive call.
Assays:
Experiment in all cases: log2 fold change, soluble protein after heating vs DMSO (PISA); higher = thermal stabilisation; K562 cells, 10 uM, 30 min; active = over 0.2 and 3.5 SD of the protein, either way, in both replicates (recomputed)
[1] = compound: CN1CCN(CCOc2cc(OC3CCOCC3)c3c(Nc4c(Cl)ccc5c4OCO5)ncnc3c2)CC1 [saracatinib]
Summary of the method: (§1)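 K562 cells at 2×10^6 cells/mL were given 10 μM compound for 30 min. Aliquots then went through 3 min of heating across 48°C-58°C, were pooled, and were extracted in PBS with 0.5% NP-40 at 4°C, and the supernatant after 21,000xg for 90 min was quantified by TMTpro 16plex LC-MS/MS with channel sums equalised. Thermal stability relative to control samples, from duplicates, is given as log2 fold change.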

[2] = compound: CN1CCN(c2nc(C3=C(c4c[nH]c5ccccc45)C(=O)NC3=O)c3ccccc3n2)CC1 [sotrastaurin]
Summary of the method: as §1

[3] = compound: CN1CC[C@H](c2c(O)cc(O)c3c(=O)cc(-c4ccccc4Cl)oc23)[C@H](O)C1 [alvocidib]
Summary of the method: as §1

[4] = compound: CN1CCc2c(c3ccccc3n2Cc2ccc(C(=O)NO)cc2)C1 [Tubastatin A]
Summary of the method: as §1

[5] = compound: CNC(=O)C1=CC=CC=C1NC2=NC(=NC=C2Cl)NC3=C(C=C(C=C3)N4CCOCC4)OC
Summary of the method: as §1

[6] = compound: CNC(=O)c1ccc(Nc2ncc(C(F)(F)F)c(NCc3nccnc3N(C)S(C)(=O)=O)n2)cc1 [defactinib]
Summary of the method: as §1

[7] = compound: CNCc1ccc(-c2[nH]c3cc(F)cc4c3c2CCNC4=O)cc1 [rucaparib]
Summary of the method: as §1

[8] = compound: CNc1nc(-c2ccc3c(N)n[nH]c3c2)cc(N2C[C@@H](C(=O)NC3CCCCC3)CC[C@H]2C)n1
Summary of the method: as §1

[9] = compound: COC(=O)N[C@@H](C)CNc1nccc(-c2cn(C(C)C)nc2-c2cc(Cl)cc(NS(C)(=O)=O)c2F)n1 [encorafenib]
Summary of the method: as §1

[10] = compound: COC(=O)[C@H](CCSC)NC(=O)C1=C(C=C(C=C1)NC[C@H](CS)N)C2=CC=CC=C2
Summary of the method: as §1

Chain of UniProt Q8IVT5 (Q8IVT5 whole entry, looked up): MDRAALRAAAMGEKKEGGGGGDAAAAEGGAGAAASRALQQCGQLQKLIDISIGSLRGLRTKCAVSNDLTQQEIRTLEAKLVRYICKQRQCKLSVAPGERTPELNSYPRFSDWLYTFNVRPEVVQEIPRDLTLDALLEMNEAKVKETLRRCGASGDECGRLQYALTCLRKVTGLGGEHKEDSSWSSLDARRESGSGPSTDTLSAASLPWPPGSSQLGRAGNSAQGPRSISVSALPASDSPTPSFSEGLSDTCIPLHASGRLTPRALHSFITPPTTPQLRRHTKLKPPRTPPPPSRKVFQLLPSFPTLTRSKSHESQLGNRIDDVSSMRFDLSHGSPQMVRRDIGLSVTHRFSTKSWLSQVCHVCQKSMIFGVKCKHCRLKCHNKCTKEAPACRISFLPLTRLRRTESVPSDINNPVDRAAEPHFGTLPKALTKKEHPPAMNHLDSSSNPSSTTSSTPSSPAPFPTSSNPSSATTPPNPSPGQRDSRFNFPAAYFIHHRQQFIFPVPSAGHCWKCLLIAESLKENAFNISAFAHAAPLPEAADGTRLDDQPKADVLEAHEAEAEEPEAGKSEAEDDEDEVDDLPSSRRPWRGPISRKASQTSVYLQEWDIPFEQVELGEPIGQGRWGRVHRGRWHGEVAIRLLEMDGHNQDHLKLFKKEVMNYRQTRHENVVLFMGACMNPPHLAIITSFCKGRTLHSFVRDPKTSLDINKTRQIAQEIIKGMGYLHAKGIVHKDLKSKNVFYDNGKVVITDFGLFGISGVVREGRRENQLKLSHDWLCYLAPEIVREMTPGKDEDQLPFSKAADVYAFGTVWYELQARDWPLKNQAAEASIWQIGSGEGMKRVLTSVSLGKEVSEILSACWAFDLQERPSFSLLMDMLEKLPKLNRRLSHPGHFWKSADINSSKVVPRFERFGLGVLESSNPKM
Chain of UniProt Q71SY5 (Q71SY5 whole entry, looked up): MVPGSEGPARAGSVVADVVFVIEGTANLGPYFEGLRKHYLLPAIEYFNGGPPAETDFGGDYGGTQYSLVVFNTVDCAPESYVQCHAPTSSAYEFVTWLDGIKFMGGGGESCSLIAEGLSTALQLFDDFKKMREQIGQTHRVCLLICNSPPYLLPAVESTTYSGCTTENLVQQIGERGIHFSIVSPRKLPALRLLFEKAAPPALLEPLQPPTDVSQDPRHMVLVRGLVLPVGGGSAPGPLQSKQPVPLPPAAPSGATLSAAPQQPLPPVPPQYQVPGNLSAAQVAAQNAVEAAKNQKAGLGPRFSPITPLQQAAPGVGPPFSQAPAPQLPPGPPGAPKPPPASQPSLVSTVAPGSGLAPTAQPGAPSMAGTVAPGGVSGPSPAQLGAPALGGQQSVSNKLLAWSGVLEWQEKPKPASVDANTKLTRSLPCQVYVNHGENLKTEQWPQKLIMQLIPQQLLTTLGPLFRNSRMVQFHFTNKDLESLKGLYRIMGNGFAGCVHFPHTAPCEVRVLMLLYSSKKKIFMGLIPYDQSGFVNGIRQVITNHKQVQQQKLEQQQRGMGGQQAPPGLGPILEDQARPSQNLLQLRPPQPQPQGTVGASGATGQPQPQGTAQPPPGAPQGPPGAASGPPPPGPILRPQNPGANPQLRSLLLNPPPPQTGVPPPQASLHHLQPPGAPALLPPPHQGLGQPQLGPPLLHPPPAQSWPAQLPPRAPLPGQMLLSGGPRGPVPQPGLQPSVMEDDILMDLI
Chain of UniProt Q7LBC6 (Q7LBC6 whole entry, looked up): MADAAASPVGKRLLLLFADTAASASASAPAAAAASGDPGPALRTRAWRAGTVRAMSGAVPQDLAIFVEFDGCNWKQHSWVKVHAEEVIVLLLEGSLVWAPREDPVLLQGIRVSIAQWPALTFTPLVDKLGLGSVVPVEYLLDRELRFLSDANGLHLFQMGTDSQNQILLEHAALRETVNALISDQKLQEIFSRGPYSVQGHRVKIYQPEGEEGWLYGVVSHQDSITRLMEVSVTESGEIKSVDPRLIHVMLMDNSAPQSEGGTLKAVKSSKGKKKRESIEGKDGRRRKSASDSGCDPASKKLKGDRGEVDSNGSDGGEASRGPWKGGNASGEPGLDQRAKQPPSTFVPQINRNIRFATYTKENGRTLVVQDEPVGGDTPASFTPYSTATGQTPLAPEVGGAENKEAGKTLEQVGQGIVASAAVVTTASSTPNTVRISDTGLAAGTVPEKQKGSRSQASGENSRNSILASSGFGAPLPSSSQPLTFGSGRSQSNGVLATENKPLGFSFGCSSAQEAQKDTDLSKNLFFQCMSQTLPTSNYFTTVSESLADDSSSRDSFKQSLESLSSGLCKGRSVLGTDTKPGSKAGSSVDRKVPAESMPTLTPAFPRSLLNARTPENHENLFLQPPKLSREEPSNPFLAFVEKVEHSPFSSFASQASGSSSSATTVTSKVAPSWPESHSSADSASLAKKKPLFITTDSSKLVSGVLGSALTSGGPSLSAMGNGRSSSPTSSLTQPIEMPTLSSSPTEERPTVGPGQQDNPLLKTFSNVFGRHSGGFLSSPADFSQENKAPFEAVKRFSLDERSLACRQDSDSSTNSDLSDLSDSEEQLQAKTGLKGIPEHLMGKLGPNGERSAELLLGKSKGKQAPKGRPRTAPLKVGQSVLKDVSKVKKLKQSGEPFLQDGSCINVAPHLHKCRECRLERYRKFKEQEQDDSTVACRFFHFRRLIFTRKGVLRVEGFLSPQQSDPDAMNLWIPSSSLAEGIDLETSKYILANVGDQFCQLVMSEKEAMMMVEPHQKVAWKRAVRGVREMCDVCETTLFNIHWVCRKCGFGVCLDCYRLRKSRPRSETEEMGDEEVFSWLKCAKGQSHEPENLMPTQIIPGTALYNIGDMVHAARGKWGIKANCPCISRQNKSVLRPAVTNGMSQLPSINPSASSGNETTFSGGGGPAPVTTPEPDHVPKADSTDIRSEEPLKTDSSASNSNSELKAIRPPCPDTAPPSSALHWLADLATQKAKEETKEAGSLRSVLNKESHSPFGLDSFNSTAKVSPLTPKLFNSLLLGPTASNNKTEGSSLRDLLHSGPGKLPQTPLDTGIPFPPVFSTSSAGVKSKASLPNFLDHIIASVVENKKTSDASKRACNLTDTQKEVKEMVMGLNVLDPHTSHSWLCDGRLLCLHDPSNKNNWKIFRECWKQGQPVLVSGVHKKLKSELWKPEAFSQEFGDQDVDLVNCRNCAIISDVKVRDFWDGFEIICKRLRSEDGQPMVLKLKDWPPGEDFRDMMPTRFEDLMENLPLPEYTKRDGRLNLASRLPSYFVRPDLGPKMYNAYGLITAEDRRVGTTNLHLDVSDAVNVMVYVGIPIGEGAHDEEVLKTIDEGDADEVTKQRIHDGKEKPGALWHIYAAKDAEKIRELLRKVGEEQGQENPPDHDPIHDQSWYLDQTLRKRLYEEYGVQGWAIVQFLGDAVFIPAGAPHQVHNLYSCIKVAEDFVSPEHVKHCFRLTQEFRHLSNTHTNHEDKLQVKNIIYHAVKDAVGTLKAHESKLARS
Chain of UniProt P43362 (P43362 whole entry, looked up): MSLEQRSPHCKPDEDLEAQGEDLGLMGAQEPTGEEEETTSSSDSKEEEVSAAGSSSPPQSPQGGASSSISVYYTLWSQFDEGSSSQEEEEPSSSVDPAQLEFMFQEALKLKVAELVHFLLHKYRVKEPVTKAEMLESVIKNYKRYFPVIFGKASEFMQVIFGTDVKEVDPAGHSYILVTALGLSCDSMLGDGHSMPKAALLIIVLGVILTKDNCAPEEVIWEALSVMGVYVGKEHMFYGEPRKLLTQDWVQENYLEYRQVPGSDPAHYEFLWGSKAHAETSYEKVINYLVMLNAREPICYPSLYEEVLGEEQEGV
Chain of UniProt Q71RC2 (Q71RC2 whole entry, looked up): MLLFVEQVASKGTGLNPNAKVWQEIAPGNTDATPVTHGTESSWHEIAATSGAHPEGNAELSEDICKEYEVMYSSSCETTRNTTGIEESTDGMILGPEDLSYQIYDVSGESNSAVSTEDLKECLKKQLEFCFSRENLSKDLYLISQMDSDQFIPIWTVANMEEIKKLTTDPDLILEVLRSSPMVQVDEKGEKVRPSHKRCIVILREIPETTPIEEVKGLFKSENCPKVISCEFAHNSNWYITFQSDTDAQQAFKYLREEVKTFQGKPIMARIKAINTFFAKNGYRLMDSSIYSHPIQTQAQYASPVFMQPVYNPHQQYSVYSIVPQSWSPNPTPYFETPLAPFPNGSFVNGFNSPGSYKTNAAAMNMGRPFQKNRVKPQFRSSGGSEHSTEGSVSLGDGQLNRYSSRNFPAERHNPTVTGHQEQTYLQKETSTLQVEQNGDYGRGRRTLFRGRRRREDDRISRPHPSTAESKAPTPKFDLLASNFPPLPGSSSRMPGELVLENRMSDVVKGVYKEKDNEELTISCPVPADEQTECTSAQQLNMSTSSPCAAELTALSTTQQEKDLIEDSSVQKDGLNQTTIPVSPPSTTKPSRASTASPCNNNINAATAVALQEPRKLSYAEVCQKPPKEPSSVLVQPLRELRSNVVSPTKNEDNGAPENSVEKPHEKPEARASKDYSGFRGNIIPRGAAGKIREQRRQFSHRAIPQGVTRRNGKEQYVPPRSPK
Chain of UniProt O00214 (O00214 whole entry, looked up): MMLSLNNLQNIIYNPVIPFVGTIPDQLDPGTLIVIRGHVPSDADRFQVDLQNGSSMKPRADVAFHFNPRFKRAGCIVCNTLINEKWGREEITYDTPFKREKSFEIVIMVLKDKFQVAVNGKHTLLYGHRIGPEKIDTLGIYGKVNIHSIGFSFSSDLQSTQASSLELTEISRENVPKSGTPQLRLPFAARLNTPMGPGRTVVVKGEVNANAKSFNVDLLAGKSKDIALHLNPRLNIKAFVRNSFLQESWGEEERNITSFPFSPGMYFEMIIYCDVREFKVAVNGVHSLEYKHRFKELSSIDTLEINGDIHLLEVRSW
Chain of UniProt O95372 (O95372 whole entry, looked up): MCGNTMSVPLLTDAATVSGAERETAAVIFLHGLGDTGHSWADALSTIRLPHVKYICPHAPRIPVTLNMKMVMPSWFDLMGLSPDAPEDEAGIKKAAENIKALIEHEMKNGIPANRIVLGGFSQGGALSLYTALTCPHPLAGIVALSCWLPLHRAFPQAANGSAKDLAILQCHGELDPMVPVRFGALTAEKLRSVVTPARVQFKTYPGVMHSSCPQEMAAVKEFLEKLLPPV

Target	log2 fold change [1]	log2 fold change [2]	log2 fold change [3]	log2 fold change [4]	log2 fold change [5]	log2 fold change [6]	log2 fold change [7]	log2 fold change [8]	log2 fold change [9]	log2 fold change [10]
KDELR2 (UniProt P33947)	0.094	0.061	0.018	-0.295	0.04	-0.004	-0.072	-0.058	-0.005	0.023
MFF (UniProt Q9GZY8)	0.003	-0.027	-0.06	0.012	-0.127	-0.025	-0.059	-0.078	0.015	0.092
LARP7 isoform 3 (UniProt Q4G0J3)	0.015	-0.076	-0.234 (active)	-0.002	-0.04	-0.328 (active)	-0.164	0.003	0.034	-0.019
MFN1 (UniProt Q8IWA4)	-0.029	0.016	-0.076	0.025	-0.019	-0.074	-0.015	0.023	0.038	0
MDC1 (UniProt Q14676)	-0.194	-0.003	0.027	0.011	-0.162	-0.012	0.082	0.119	0.075	-0.067
LPIN1 isoform 7 (UniProt Q14693)	0.003	-0.093	-0.059	0.041	-0.113	-0.03	-0.054	-0.13	0.009	0.035
MED16 (UniProt Q9Y2X0)	-0.006	-0.044	-0.236	-0.098	0.074	-0.009	-0.004	0.043	-0.025	-0.052
MAP3K4 isoform 2 (UniProt Q9Y6R4)	0.077	0.034	-0.093	-0.038	0.153	-0.008	0.006	-0.002	-0.023	0.029
LUC7L2 (UniProt Q9Y383)	0.022	-0.01	-0.246	0.007	-0.304 (active)	-0.267 (active)	-0.077	-0.047	0.065	0.03
KSR1 (UniProt Q8IVT5)	-0.229	-0.149	-0.135	0.054	-0.061	-0.073	-0.044	0.038	0.081	0.012
MCU (UniProt Q8NE86)	0.039	-0.028	-0.08	0.036	0.013	-0.043	-0.032	-0.014	-0.017	-0.032
LARP4 isoform 4 (UniProt Q71RC2)	-0.066	-0.051	0.031	0.041	0.047	-0.036	0.257	0.059	0.086	-0.014
MAGEA9 (UniProt P43362)	0.041	-0.037	-0.346	-0.038	-0.001	-0.175	-0.153	0.015	0.039	-0.082
IPO11 isoform 2 (UniProt Q9UI26)	0.048	-0.02	-0.006	-0.043	0.01	-0.013	-0.053	-0.03	-0.004	0.012
MAP2K1 (UniProt Q02750)	0.02	0.028	-0.05	-0.018	-0.053	-0.011	-0.049	-0.005	0.005	0.009
KDM3B (UniProt Q7LBC6)	0.01	-0.089	-0.091	-0.01	0.072	-0.161	-0.058	-0.093	0.054	-0.029
JMJD6 isoform 3 (UniProt Q6NYC1)	-0.01	-0.018	-0.076	-0.122	0.081	-0.188	0.061	-0.016	0.026	0.035
MAGEC2 (UniProt Q9UBF1)	0.092	-0.068	-0.034	-0.013	0.015	-0.056	-0.021	-0.082	0.079	0.003
MAPKAPK3 (UniProt Q16644)	0.134	-0.117	0.011	-0.077	0.117	-0.051	-0.023	0.011	0.106	-0.01
LYPLA2 (UniProt O95372)	-0.063	-0.039	-0.126	0.018	0.007	-0.09	-0.041	-0.01	-0.031	0.087
LGALS8 isoform 2 (UniProt O00214)	-0.359	-0.323	0.053	0.07	-0.244	0.104	0.306	0.141	0.218	-0.051
ITIH4 (UniProt Q14624)	0.045	0.271	0.005	-0.003	-0.001	0.101	-0.142	-0.124	-0.001	-0.009
MGST3 (UniProt O14880)	0.037	0.064	0.021	-0.01	-0.029	0.012	-0.027	-0.028	-0.033	0.053
MICOS13 (UniProt Q5XKP0)	0.039	0.01	-0.001	0	0.005	-0.07	-0.041	-0.017	-0.028	-0.005
MED25 isoform 3 (UniProt Q71SY5)	-0.079	0.031	-0.102	-0.042	-0.014	-0.045	0.104	0.036	0.083	-0.111
LTV1 (UniProt Q96GA3)	-0.09	-0.037	0.151	0.16	0.083	0.145	0.074	0.081	0.109	-0.061
KLHDC4 (UniProt Q8TBB5)	-0.006	-0.037	0.074	-0.072	0.02	0.021	0.115	-0.029	0.106	-0.066
INPP1 (UniProt P49441)	0.071	0	-0.011	0.061	0.044	-0.032	-0.029	0.048	0.038	-0.038
LRPPRC (UniProt P42704)	-0.281	-0.874	-0.58	0.316	-0.241	-0.346	0.395	-0.175	0.116	-0.103

Reference: the supplement of paper PMC10849652
